PubChem BioAssay (NCI)
The panel holds about 83,000 compounds, 20% with a hit somewhere; the sample as a whole holds those more often.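 Step 1: grow cells in 96-well plates. Step 2: add test compound at a single concentration. Step 3: incubate 48 h. Step 4: record percent growth.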 Activity calls are given as the source filed them. How the source made its calls: active means growth percent below 10; inactive means the rest.

How the values were obtained:
Assay in all cases: NCI-60 one-dose screen, 48 h (100 = growth as untreated, 0 = no growth, -100 = all killed)
Conditions in all cases: 10 µM
NCI-H23 lung = system: NCI-H23 lung
NCI-H226 lung = system: NCI-H226 lung
NCI-H322M lung = system: NCI-H322M lung
HOP-62 NSCLC = system: HOP-62 NSCLC
NCI-H460 lung = system: NCI-H460 lung
NCI-H522 lung = system: NCI-H522 lung
A549/ATCC NSCLC = system: A549/ATCC NSCLC
786-0 renal = system: 786-0 renal
COLO 205 colon = system: COLO 205 colon
DU-145 prostate = system: DU-145 prostate
K-562 leukemia = system: K-562 leukemia
MDA-MB-231 breast = system: MDA-MB-231 breast
RXF 393 renal = system: RXF 393 renal
SF-295 CNS = system: SF-295 CNS
SF-539 CNS = system: SF-539 CNS
UACC-257 melanoma = system: UACC-257 melanoma
M14 melanoma = system: M14 melanoma
HCT-15 colon = system: HCT-15 colon
SF-268 CNS = system: SF-268 CNS
MALME-3M melanoma = system: MALME-3M melanoma

Row | Structure (SMILES) | growth (NCI-H23 lung) | growth (NCI-H226 lung) | growth (NCI-H322M lung) | growth (HOP-62 NSCLC) | growth (NCI-H460 lung) | growth (NCI-H522 lung) | growth (A549/ATCC NSCLC) | growth (786-0 renal) | growth (COLO 205 colon) | growth (DU-145 prostate) | growth (K-562 leukemia) | growth (MDA-MB-231 breast) | growth (RXF 393 renal) | growth (SF-295 CNS) | growth (SF-539 CNS) | growth (UACC-257 melanoma) | growth (M14 melanoma) | growth (HCT-15 colon) | growth (SF-268 CNS) | growth (MALME-3M melanoma)
1 | Oc1[nH]c2ccc(Cl)cc2c1/C=c1/ccc2c(c1)N=C(c1cc(F)cc(F)c1)N=2 | 64% (inactive) | 86.1% (inactive) | 93.2% (inactive) | 58.7% (inactive) | 63.8% (inactive) | 33.7% (inactive) | 57.4% (inactive) | 85.9% (inactive) | 77.1% (inactive) | 81.8% (inactive) | 14.8% (inactive) | 79.3% (inactive) | 61.6% (inactive) | 46.7% (inactive) | 83.3% (inactive) | 70.5% (inactive) | 68.5% (inactive) | 46.1% (inactive) | – | –
2 | O=C(Nc1ccncc1)C(=O)c1cn(S(=O)(=O)c2cccc3ccccc23)c2ccccc12 | 62.1% (inactive) | 76.8% (inactive) | 86% (inactive) | 95.1% (inactive) | 85.7% (inactive) | 48% (inactive) | 77.8% (inactive) | 77.5% (inactive) | 101% (inactive) | 95.1% (inactive) | 18.9% (inactive) | 74.6% (inactive) | 89.7% (inactive) | 52% (inactive) | 92.7% (inactive) | 89% (inactive) | 82.7% (inactive) | 65.7% (inactive) | 107% (inactive) | –
3 | COc1ccc(-c2nc3sc(C4CC4)nn3c2/C=C2/C(=O)Nc3ccc(OC)cc32)cc1 | 82% (inactive) | 63.7% (inactive) | 61.6% (inactive) | 80.9% (inactive) | 77.7% (inactive) | 63.8% (inactive) | 75.5% (inactive) | 86% (inactive) | 88.5% (inactive) | 62.3% (inactive) | 74.3% (inactive) | 58.4% (inactive) | 63.9% (inactive) | 82.8% (inactive) | 25.1% (inactive) | 55.2% (inactive) | 63.8% (inactive) | 76.9% (inactive) | 75.8% (inactive) | –
4 | CCn1cc(C(=O)O)c(=O)c2cnc(N3CCCC3)nc21 | 105% (inactive) | 94.5% (inactive) | 97.3% (inactive) | 108% (inactive) | 110% (inactive) | 101% (inactive) | 96.1% (inactive) | 92.6% (inactive) | 111% (inactive) | 119% (inactive) | – | 106% (inactive) | – | 94.7% (inactive) | 100% (inactive) | 97.2% (inactive) | 96.9% (inactive) | 111% (inactive) | 116% (inactive) | 92.8% (inactive)
5 | O=C(CNC(=O)OCc1ccccc1)NCC(=O)Oc1ccc([N+](=O)[O-])cc1 | 102% (inactive) | 99% (inactive) | 107% (inactive) | 107% (inactive) | 101% (inactive) | 89.6% (inactive) | 23.6% (inactive) | 103% (inactive) | 99.2% (inactive) | 111% (inactive) | 117% (inactive) | 106% (inactive) | 117% (inactive) | 103% (inactive) | 104% (inactive) | – | 89.5% (inactive) | 105% (inactive) | 108% (inactive) | –
6 | CC(C)(C)NC/C(=C\c1ccccc1)C(=O)c1ccccc1 | 12.4% (inactive) | 49.1% (inactive) | 63.3% (inactive) | 26.5% (inactive) | 8.72% (active) | -92.5% (active) | 30.1% (inactive) | -41.6% (active) | -74.1% (active) | 21.8% (inactive) | 6.24% (active) | -23% (active) | -66.4% (active) | 85.9% (inactive) | -46.2% (active) | -8.37% (active) | -30.6% (active) | -52.1% (active) | 7.36% (active) | –
7 | COc1cccc(C2C3=C(COC3=O)N(CCO)c3cc(OC)ccc32)c1 (centres undefined) | 26.3% (inactive) | 0.496% (active) | 44% (inactive) | 30.3% (inactive) | 0.788% (active) | -34.8% (active) | 18% (inactive) | 27.9% (inactive) | -16.4% (active) | -4.6% (active) | 17.1% (inactive) | 8.33% (active) | 15.9% (inactive) | -20.3% (active) | -6.71% (active) | – | 6.29% (active) | 11.3% (inactive) | 31.6% (inactive) | –
8 | COc1ccc(C2CC(c3ccc(N(C)C)cc3)=NN2c2ccc(S(N)(=O)=O)cc2)cc1 (centres undefined) | 53.6% (inactive) | 52.4% (inactive) | 83.1% (inactive) | 78.2% (inactive) | 29.2% (inactive) | 40.9% (inactive) | 26.1% (inactive) | 64.3% (inactive) | 55.4% (inactive) | 78.4% (inactive) | – | 67.7% (inactive) | 63.2% (inactive) | 35.2% (inactive) | 114% (inactive) | 73.7% (inactive) | 69.2% (inactive) | 43% (inactive) | 59.6% (inactive) | 83% (inactive)
9 | CCN(CC)CCOc1nc2ccc(OC)cc2c2c1-c1ccc(OC)cc1C2=O | -30.5% (active) | 16.5% (inactive) | -13.2% (active) | 6.96% (active) | -75.4% (active) | -89.2% (active) | -67.2% (active) | 26% (inactive) | 15.3% (inactive) | -70.3% (active) | -43.5% (active) | 20.5% (inactive) | 4.4% (active) | -2.73% (active) | 28.8% (inactive) | -52.8% (active) | -83.3% (active) | -59.4% (active) | 17.3% (inactive) | –
10 | O=C(Nc1ccc(Cl)c(Cl)c1)Nc1c(Oc2ccc(Cl)c(Cl)c2)ccc(Cl)c1S(=O)(=O)O | 39.5% (inactive) | 66% (inactive) | 50.8% (inactive) | 49.4% (inactive) | 9.02% (active) | -1.66% (active) | 37% (inactive) | 35% (inactive) | -13.9% (active) | 21.1% (inactive) | 9.98% (active) | 39.5% (inactive) | -14.3% (active) | -27.2% (active) | 4% (active) | 61.9% (inactive) | 19.3% (inactive) | 39.6% (inactive) | 52.1% (inactive) | –
11 | COc1cc([C@@H]2c3cc4c(cc3C(Br)[C@H]3COC(=O)[C@H]23)OCO4)cc(OC)c1OC (some centres undefined) | 4.09% (active) | 97.8% (inactive) | 42.2% (inactive) | -13% (active) | -50.8% (active) | -46.5% (active) | -24% (active) | 9.16% (active) | -88.4% (active) | -82.4% (active) | – | -5.49% (active) | – | -15.4% (active) | -44.5% (active) | 16.2% (inactive) | -8.65% (active) | -3.53% (active) | -29.9% (active) | 31.5% (inactive)
12 | COc1cc(Cl)cc(-c2nn(-c3cccc(NC(=O)c4ccc(Cl)c(Cl)c4)c3)cc2-c2ccncc2)c1 | 75.3% (inactive) | 66.3% (inactive) | 84.5% (inactive) | 105% (inactive) | 65.2% (inactive) | 53.7% (inactive) | – | 74.1% (inactive) | 81.5% (inactive) | 88.5% (inactive) | 46.3% (inactive) | 33.9% (inactive) | 59.2% (inactive) | 36.1% (inactive) | 74.5% (inactive) | 84.2% (inactive) | 68.9% (inactive) | 57.9% (inactive) | 82.4% (inactive) | 96.4% (inactive)
13 | COc1cc(-c2nc(-c3nnc(-c4ccccc4Cl)o3)c3ccccn23)cc(OC)c1OC | 91.1% (inactive) | 84% (inactive) | 88.3% (inactive) | 87.2% (inactive) | 95.4% (inactive) | 78.4% (inactive) | – | 105% (inactive) | 85.4% (inactive) | 98.5% (inactive) | 65.8% (inactive) | 90.7% (inactive) | 90.8% (inactive) | 77.9% (inactive) | 88.3% (inactive) | 91.4% (inactive) | 112% (inactive) | 73.3% (inactive) | – | 119% (inactive)
14 | N=C(N)c1ccc(-c2ccc(-c3cccs3)s2)cc1 | 83.8% (inactive) | 82.3% (inactive) | 2.2% (active) | 86.6% (inactive) | -72.4% (active) | 76.4% (inactive) | -44.8% (active) | – | -96.6% (active) | 0.967% (active) | -56% (active) | 75.8% (inactive) | 75.8% (inactive) | 16.4% (inactive) | 89.5% (inactive) | 34.6% (inactive) | 30.3% (inactive) | 0.674% (active) | 101% (inactive) | -80.1% (active)
15 | COc1cc(Cl)cc(-c2nn(-c3cccc(NC(=O)c4ccc(N5CCOCC5)c(C(F)(F)F)c4)c3)cc2-c2ccncc2)c1 | 79% (inactive) | 64.2% (inactive) | 89.6% (inactive) | 52.2% (inactive) | 29.3% (inactive) | 52.7% (inactive) | – | 43.1% (inactive) | 52.7% (inactive) | 93.3% (inactive) | 4.03% (active) | 11.4% (inactive) | 12.4% (inactive) | 2.6% (active) | 52.1% (inactive) | 63.6% (inactive) | 56.7% (inactive) | 17.3% (inactive) | 67.3% (inactive) | 57.9% (inactive)
